# An excerpt weighted towards active compounds, which were near 6.6% of everything screened.
# KB-3-1 cytotox = qHTS assay for MDR1-selective chemotherapeutics: Primary screen using the parental adenocarcinoma cell KB-3-1. KB-3-1 viability, CellTiter-Glo ATP luminescence, 72 h. Potency, µM (top dose mostly 46.1 µM), actives largely listed as cytotoxic. 400,000 compounds, 1.4% hits; note: % is set by controls: 0 for no effect and ±100 for the full control effect; nearly all actives have a fitted effect of over 60% in size
#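 Cells are dispensed, compounds pinned in, plates held at 37 °C for 72 h, then CellTiter-Glo is added and luminescence read after 10 minutes. Cell line: parental KB-3-1 in phenol-red-free DMEM, 10% FBS.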
# KB-V1 MDR tox = qHTS assay for MDR1-selective chemotherapeutics: Primary screen using the drug-selected MDR subline cells KB-V1. KB-V1 MDR cells viability, CellTiter-Glo, 72 h. Potency, µM (highest dose often 46.1 µM), usual class: cytotoxic. 400,000 compounds, 3.4% hits. AID 1347076, 2019; note: % is set by controls: 0 for no effect and ±100 for the full control effect; nearly all actives have a fitted effect of over 60% in size
#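 Cytotoxicity via CellTiter-Glo luminescence after 72 h compound exposure at 37 degrees C. Cells: drug-selected KB-V1 line, DMEM phenol-red free plus 10% FBS. Compounds tested at multiple concentrations; normalized data fitted to concentration-effect curves.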
# HepG2 viability = qHTS for Inhibitors of TGF-b: Cytotox Counterscreen | Potency, µM (series often up to 46.1 µM), for inactives: at the top dose activity change, negative = cytotoxicity, hits mostly cytotoxic | 410,000 compounds, 0.76% hits | HepG2 CAGA-GFP viability, ATP luminescence, 18 h
#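 HepG2 CAGA-GFP cells (1000/well, DMEM with 1% FBS) received compound, then TGF-beta at 500 pg/mL final, and were incubated 18 hours at 37 degrees C. Viability was read by CellTiter-Glo luminescence. Media-only wells were set as complete cell-killing and DMSO as no toxicity.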
# TGFb inhibitor = qHTS for Inhibitors of TGF-b; 410,000 compounds, 1.2% hits; Potency, µM (titrated, usually from 46.1 µM), inactives show at the top dose activity, negative = inhibition, usual class: inhibitors; HepG2 CAGA-GFP TGF-b/SMAD3 reporter, GFP fluorescence, 18 h; TGF-beta stimulated, 500 pg/mL final; note: % is set by controls: 0 for no effect and ±100 for the full control effect; nearly all actives have a fitted effect of over 65% in size
#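 HEPG2 CAGA-GFP, 1000 cells/well; 2 h settle, 37 C; cpd via pin tool; TGF-b 500 pg/mL final; 18 h, 37 C; GFP imaging ex488/em500-530; %Activity normalised to -TGF-b and +DMSO controls; CRC fit, curve class.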
# HT1080 IDH1KD tx = qHTS for induction of synthetic lethality in tumor cells producing 2HG: qHTS for the HT-1080-IDH1KD cell line; AID 686971, 2013; 360,000 compounds, 2% hits; Potency, µM (top dose mostly 46.1 µM), for inactives: at the top dose activity, negative = toxicity, actives largely listed as cytotoxic; HT-1080 IDH1 knockdown viability, ATP luminescence, 48 h;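 note: 0% = DMSO wells and -100% = cell-free medium wells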
#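 % activity derives from luminescence (CellTiter-Glo), normalised to DMSO and no-cell wells. HT-1080-IDH1KD cells, 750/well, had 48 h compound exposure at 37 °C.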
# HT1080NT lethal = qHTS for induction of synthetic lethality in tumor cells producing 2HG: qHTS for the HT-1080-NT fibrosarcoma cell line. HT-1080-NT fibrosarcoma viability, CellTiter-Glo ATP luminescence, 48 h. Potency, µM (highest dose often 46.1 µM), for the others: at the highest dose activity, negative = less viability, hits mostly cytotoxic. 360,000 compounds, 1.6% hits. AID 686970, 2013;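 note: NT is the 2HG producing partner of a matched IDH1 knockdown line; 0% = DMSO-treated cells and -100% = media-only wells without cells; nearly all actives have a fitted effect of over 55% in size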
#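 HT-1080-NT; 750 cells/well; 5% FBS RPMI; 48 h compound, 37 degrees C; CellTiter-Glo luminescence; curve fitting and curve-class assignment.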
# Starred values were filed as active, the others as inactive; i = inactive; ? = inconclusive; · = no result given; ! = a repeat was not active; [ ] = another dose, or the depositor's remark. Calls come from the whole dose curve; as a rule, active = well fitted curve in the direction sought with a large enough effect; inconclusive = small, poorly fitted or top-dose-only effect, or another doubt; inactive = no such curve, though single readings can be large; an effect the other way counts as inactive or inconclusive. Potency is the fitted concentration of half-maximal effect.
SMILES,KB-3-1 cytotox,KB-V1 MDR tox,HepG2 viability,TGFb inhibitor,HT1080 IDH1KD tx,HT1080NT lethal
COc1ccccc1CNC(=O)C1CCN(C2=NS(=O)(=O)C(c3ccc(C)c(C)c3)=C2C)CC1,i,i,-59%,?,·,·
Cc1ccc(C)c(NC(=O)CC2NCCNC2=O)c1 (stereo not drawn),?,i,-3%,10%,·,·
COc1ccc(CN(C)c2ncnc3sccc23)c(OC)c1OC,8.2µM*,4.6µM*,-19%,?,?,?
Cc1ccsc1CN(Cc1ccco1)C(=O)c1ccc(Cl)cc1,·,·,-48%,?,·,·
CC1(C)SC(=S)N(/N=C/c2ccccc2O)C1N(O)C(=O)Nc1ccccc1 (stereo not drawn),i,i,-29%,?,?,18µM*
CCc1ccc(N=C2NC(=O)/C(=C/c3cc(OC)c(O)c(OC)c3)S2)cc1,i,?,-78%,?,-11%,-3%
O=C(NCc1ccccc1Cl)c1ccc(Cn2cc(C(F)(F)F)ccc2=O)cc1,i,6.5µM*,-3%,-17%,0%,-4%
COc1ccc(-c2nnc(SCC(=O)Nc3cccc(Cl)c3C)nc2-c2ccc(OC)cc2)cc1,i,i,7%,-13%,·,·
COc1ccc(CC(=O)Nc2cccc(SC)c2)cc1OC,?,15µM*,-1%,-8%,-1%,-21%
C[N+]1(CC(=O)c2ccccc2)CCc2ccccc2C1 (stereo not drawn),i,i,8%,10%,·,·
COc1cc(CNCc2ccncc2)cc(Br)c1OCc1ccccc1F,4.1µM*,3.7µM*,-40%,21%,?,?
COc1ccc(-c2c(C(C)=O)c(C)nc3sc4c(=N)n(N)cnc4c23)cc1,?,18µM*,-22%,-7%,-4%,-14%
O=C1C2CC=CCC2C(=O)N1c1cccc(OS(=O)(=O)c2ccc3ccccc3c2)c1 (stereo not drawn),i,21µM*,-12%,-28%,-22%,-23%
CCc1ccc(NC(=O)C2=CC(c3cccs3)=NS(=O)(=O)N2C)cc1,?,i,-26%,13µM*!,-4%,-3%
OCCNCc1c(OCc2ccc(Cl)cc2)ccc2ccccc12,i,?,-96%,?,?,23µM*
Cc1ccc(S(=O)(=O)NC2c3cccc4cccc(c34)C2Sc2nncn2C)cc1 (stereo not drawn),?,i,-16%,29%,1%,2%
CCOC(=O)c1c(NC(NC(=O)C(C)C)C(Cl)(Cl)Cl)sc2c1CCC2 (stereo not drawn),?,23µM*,2%,?,-18%,-10%
CCOc1cc(N2CCOCC2)c(OCC)cc1NC(=O)c1nn(CC)c(=O)c2ccccc12,?,3.7µM*,-11%,-23%,6%,-1%
Cc1ccccc1Cn1nc(C)c(NC(=O)c2sc3ccccc3c2Cl)c1C,?,13µM*,-28%,-15%,?,-18%
CCN(CC)S(=O)(=O)c1ccc2c(c1)nc(CCC(=O)Nc1ccccc1Cc1ccccc1)n2CC,i,21µM*,-24%,?,-27%,-8%
Cc1ccc(/C=C(\NC(=O)c2ccccc2)C(=O)OCc2ccccc2)cc1,i,16µM*,-42%,9%,-1%,3%
Cc1nc2ccc(NS(=O)(=O)c3ccc(Br)cc3)cc2s1,23µM*,i,-13%,-26%,-3%,-6%
NC1=NC(=O)/C(=C\c2ccc(-c3ccccc3[N+](=O)[O-])o2)S1,·,·,·,·,?,20µM*
CCOC(=O)c1cnc(SCc2ccccc2)nc1N,i,?,-37%,?,0%,-18%
COC(=O)[C@@]12C[C@@H](CC(=O)N3CCN(C(=O)c4ccco4)CC3)C(=O)N(Cc3cccc4ccccc34)C1=CCC(C)(C)C2,?,23µM*,·,·,21µM*,?
SMILES,KB-3-1 cytotox,KB-V1 MDR tox,HepG2 viability,TGFb inhibitor,HT1080 IDH1KD tx,HT1080NT lethal
O=S(=O)(NCc1csc(-c2cccs2)n1)c1cccc(C(F)(F)F)c1,i,i,-97%,16µM*,-2%,-1%
COc1ccc(CCN2C(=O)CSC2=Nc2ccc(C(C)C)cc2)cc1OC,3.7µM*,3.3µM*,-11%,?,5.8µM*,?
COC(=O)c1ccc(NC(=O)CC2C(=O)N(c3ccc(Cl)cc3)C(=O)N2Cc2ccco2)cc1 (stereo not drawn),·,·,-40%,?,·,·
CCC1=[N+](CC(=O)c2ccc(C)cc2)CCn2c(C)ccc21,18µM*,i,-28%,-36%,?,-13%
O=[N+]([O-])c1cc(-c2nc(-c3ccccc3)no2)ccc1N1CCN(c2ccccc2)CC1,i,i,-1%,-1%,·,·
COc1ccccc1N1CCN(C(=O)CSc2nc3ccccc3o2)CC1,i,21µM*,-12%,?,15%,-6%
CCC1=Nc2cc(C(=O)NC3CCC(C)CC3)ccc2Sc2ccc(C)cc21 (stereo not drawn),4.6µM*,4.1µM*,-30%,?,·,·
CCOC(=O)c1ccc(NC(=O)CCCc2nc(-c3ccccc3Cl)no2)cc1,i,i,-27%,?,·,·
C[C@@H]1CN([C@@H](C)CO)S(=O)(=O)c2ccc(Br)cc2O[C@H]1CN(C)C(=O)c1ccccc1,i,?,-2%,-14%,9%,-1%
Fc1ccc(Nc2c3c(nc4ccccc24)CCC3)cc1,?,i,-33%,?,?,16µM*
Cc1ccc(C2c3c(oc4ccccc4c3=O)C(=O)N2c2nnc(C)s2)cc1 (stereo not drawn),·,·,-2%,-8%,·,·
CCc1nnc(NC(=O)CSc2nnc(-c3ccccc3NC(=O)c3ccccc3)o2)s1,i,?,-24%,-17%,-25%[9.24 µM],13µM*
CCOc1ccccc1N(CC(=O)N1CCc2ccccc2C1)S(=O)(=O)c1ccccc1,i,i,-25%,-30%,·,·
O=C1NC(=O)C(c2ccccc2)(c2ccc(Cl)cc2Cl)N1 (stereo not drawn),i,i,-2%,-1%,-11%,-19%
O=C1c2cccc3cccc(c23)C(=O)N1CCN1CCN(CC(O)COCc2ccc(Cl)cc2)CC1 (stereo not drawn),?,?,13µM*,14µM*,?,21µM*
N=c1c2c(ncn1CCN1CCOCC1)Oc1ccc3ccccc3c1C2c1ccccc1 (stereo not drawn),i,i,-1%,-3%,-7%,-1%

# High-throughput results from PubChem.
